Test results: the supplement of paper PMC10849652
The full data set covers some 7,900 targets. This sample favours those with a hit. About 0.6% of all pairs of compound and target were hits. Values without a mark were called inactive.

The targets below were run with NC(=O)c1cnc(N[C@@H]2CCCC[C@@H]2N)nc1Nc1cccc(-n2nccn2)c1 (assay: log2 fold change, soluble protein after heating vs DMSO (PISA); higher = thermal stabilisation; K562 cells, 10 uM, 30 min; active = over 0.2 and 3.5 SD of the protein, either way, in both replicates (recomputed)).
Outline: (§1)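 K562 cells at 2×10^6 cells/mL were exposed to 10 μM compound for 30 min, then aliquots were heated for 3 min across 48°C-58°C, pooled, and extracted in PBS containing 0.5% NP-40 at 4°C. The supernatant after 21,000xg for 90 min was taken as soluble protein and measured by TMTpro 16plex LC-MS/MS with channel sums equalised. Thermal stability is reported relative to control samples, with values from duplicates. Fold changes are given on a log2 scale.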

Sequence of UniProt P83916 (P83916 whole entry, looked up): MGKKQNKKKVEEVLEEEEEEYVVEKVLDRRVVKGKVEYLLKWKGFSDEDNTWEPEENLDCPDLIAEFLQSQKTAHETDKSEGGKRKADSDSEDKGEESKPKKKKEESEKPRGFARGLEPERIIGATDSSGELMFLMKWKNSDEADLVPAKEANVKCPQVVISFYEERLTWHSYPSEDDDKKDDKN
Sequence of UniProt Q9Y3X0 (Q9Y3X0 whole entry, looked up): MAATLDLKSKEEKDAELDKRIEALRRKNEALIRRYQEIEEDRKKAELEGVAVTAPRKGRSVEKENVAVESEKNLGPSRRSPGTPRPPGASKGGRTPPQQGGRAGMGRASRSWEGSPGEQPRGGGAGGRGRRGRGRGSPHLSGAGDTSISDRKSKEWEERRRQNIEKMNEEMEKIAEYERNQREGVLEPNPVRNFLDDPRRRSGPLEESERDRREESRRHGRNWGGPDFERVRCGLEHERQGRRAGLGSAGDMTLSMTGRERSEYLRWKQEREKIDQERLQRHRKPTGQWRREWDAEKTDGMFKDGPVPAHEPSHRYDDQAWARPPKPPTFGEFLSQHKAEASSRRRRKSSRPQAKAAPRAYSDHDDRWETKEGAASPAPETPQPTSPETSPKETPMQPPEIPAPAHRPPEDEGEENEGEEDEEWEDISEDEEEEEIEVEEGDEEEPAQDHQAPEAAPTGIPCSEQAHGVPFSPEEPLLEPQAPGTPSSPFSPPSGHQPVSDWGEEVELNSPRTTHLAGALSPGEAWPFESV
Sequence of UniProt Q96JB5 (Q96JB5 whole entry, looked up): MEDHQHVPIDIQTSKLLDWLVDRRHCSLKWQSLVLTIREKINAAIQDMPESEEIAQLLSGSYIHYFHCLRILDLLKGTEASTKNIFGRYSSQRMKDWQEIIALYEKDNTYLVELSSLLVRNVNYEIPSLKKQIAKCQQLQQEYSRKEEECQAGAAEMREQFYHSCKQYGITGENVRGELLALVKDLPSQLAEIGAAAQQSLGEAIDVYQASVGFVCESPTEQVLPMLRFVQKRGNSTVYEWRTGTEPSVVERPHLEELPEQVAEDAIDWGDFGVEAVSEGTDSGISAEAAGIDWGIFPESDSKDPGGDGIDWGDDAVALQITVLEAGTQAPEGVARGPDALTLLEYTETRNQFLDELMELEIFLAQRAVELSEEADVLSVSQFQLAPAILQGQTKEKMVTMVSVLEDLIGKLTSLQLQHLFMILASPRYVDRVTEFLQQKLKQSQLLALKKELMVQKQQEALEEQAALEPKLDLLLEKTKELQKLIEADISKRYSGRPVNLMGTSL
Sequence of UniProt Q14839 (Q14839 whole entry, looked up): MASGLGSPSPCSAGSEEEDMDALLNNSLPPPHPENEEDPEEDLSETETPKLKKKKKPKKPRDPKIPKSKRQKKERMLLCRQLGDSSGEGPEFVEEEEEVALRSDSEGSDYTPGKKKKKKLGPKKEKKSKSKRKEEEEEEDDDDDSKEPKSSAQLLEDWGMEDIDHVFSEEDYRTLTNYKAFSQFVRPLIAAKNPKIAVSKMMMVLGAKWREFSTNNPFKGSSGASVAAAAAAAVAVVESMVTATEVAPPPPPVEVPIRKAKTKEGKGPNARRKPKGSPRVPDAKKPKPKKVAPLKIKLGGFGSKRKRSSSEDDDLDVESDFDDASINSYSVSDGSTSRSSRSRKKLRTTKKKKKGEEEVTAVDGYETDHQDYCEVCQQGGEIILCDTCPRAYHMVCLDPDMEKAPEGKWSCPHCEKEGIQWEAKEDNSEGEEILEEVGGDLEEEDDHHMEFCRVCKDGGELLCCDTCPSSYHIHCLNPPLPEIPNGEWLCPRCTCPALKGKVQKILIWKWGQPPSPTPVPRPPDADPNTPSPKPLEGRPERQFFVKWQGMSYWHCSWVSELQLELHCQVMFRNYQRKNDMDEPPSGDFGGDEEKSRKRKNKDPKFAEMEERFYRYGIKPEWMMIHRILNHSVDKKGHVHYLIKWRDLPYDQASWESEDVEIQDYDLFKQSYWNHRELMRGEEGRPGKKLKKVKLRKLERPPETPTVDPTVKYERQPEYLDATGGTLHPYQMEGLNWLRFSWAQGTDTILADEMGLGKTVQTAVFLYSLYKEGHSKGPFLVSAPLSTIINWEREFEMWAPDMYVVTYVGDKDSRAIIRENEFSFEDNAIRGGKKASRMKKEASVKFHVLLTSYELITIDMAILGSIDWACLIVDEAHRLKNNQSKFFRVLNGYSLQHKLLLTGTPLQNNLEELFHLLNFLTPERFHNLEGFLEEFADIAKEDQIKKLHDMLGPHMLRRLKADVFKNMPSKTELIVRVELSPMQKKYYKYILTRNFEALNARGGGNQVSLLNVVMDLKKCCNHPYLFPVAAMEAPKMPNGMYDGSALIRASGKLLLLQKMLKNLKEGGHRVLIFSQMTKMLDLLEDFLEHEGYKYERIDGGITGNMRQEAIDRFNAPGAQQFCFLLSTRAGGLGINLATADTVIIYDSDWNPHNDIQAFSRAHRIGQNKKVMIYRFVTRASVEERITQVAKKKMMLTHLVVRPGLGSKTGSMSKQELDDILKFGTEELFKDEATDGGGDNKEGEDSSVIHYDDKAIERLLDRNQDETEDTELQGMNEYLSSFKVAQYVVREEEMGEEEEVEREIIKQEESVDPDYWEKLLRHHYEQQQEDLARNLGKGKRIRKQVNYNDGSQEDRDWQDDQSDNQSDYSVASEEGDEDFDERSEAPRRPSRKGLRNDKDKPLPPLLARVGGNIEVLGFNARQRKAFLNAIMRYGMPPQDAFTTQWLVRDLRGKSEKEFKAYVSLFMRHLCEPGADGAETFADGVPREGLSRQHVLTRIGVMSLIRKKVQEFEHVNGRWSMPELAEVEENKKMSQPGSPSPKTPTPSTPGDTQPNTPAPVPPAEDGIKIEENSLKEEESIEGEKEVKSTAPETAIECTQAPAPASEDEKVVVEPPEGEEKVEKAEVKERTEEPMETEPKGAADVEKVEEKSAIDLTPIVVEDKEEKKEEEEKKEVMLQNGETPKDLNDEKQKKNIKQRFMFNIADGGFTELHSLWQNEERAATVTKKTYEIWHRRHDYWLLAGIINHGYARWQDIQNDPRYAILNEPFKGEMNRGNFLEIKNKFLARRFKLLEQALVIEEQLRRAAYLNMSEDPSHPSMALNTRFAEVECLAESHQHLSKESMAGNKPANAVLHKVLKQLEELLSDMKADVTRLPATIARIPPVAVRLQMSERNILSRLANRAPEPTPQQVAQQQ
Sequence of UniProt Q99627 (Q99627 whole entry, looked up): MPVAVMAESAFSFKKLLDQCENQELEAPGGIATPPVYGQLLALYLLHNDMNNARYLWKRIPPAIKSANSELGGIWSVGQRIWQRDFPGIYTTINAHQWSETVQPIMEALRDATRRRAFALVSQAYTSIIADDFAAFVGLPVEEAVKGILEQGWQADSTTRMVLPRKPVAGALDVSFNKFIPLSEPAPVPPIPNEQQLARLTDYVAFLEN
Sequence of UniProt O75909 (O75909 whole entry, looked up): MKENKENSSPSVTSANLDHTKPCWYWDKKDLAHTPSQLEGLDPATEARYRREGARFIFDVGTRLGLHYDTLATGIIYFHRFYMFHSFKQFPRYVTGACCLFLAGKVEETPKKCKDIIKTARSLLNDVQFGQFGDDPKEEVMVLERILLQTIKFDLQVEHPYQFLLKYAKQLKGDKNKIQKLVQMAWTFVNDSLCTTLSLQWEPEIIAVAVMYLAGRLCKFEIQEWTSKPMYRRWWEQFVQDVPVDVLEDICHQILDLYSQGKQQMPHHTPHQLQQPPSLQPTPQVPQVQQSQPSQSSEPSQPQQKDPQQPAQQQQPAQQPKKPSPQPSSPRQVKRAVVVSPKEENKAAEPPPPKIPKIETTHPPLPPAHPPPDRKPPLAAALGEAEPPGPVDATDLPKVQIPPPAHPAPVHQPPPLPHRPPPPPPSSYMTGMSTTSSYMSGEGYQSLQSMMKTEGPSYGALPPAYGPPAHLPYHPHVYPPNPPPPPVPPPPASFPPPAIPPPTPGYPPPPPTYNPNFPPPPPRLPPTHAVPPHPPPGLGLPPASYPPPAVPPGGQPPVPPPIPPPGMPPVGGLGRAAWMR
Sequence of UniProt Q9Y6H1 (Q9Y6H1 whole entry, looked up): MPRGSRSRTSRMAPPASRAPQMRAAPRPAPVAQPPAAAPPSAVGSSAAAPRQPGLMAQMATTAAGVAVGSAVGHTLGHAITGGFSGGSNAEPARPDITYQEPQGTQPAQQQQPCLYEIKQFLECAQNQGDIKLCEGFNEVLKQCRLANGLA
Sequence of UniProt P33240 (P33240 whole entry, looked up): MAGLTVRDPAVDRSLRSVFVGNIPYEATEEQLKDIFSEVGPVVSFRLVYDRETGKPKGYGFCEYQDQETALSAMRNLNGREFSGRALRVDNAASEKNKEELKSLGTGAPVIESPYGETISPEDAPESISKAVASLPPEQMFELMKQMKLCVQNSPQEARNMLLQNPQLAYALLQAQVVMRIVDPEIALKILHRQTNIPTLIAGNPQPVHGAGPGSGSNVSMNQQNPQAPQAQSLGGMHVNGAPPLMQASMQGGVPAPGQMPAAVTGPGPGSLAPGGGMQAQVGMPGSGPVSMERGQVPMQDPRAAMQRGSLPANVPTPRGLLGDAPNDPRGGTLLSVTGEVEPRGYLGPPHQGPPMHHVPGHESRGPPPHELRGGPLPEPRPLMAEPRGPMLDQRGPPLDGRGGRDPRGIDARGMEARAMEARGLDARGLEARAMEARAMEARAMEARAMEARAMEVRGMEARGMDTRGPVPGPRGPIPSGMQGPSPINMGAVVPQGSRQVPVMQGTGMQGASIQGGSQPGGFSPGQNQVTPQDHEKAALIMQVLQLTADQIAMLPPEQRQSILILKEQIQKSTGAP
Sequence of UniProt Q8N1A6 (Q8N1A6 whole entry, looked up): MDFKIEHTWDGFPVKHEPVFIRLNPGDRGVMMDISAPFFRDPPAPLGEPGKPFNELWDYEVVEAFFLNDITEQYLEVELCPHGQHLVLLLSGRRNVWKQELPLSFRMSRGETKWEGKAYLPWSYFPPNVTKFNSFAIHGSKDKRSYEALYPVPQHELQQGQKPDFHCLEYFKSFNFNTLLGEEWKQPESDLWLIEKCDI
Sequence of UniProt P20674 (P20674 whole entry, looked up): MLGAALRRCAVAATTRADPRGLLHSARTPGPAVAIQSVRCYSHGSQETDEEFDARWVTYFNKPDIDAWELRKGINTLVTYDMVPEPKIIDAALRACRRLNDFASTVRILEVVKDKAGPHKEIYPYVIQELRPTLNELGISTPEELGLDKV

| Target | log2 fold change |
| --- | --- |
| CD151 (UniProt P48509) | 0.139 |
| CBX1 (UniProt P83916) | -0.032 |
| CHCHD2 (UniProt Q9Y6H1) | -0.011 |
| CCNK isoform 4 (UniProt O75909) | -0.104 |
| CBR1 (UniProt P16152) | 0.025 |
| CASP2 (UniProt P42575) | -0.047 |
| COCH (UniProt O43405) | -0.014 |
| CTBS (UniProt Q01459) | -0.046 |
| CDKN2AIP (UniProt Q9NXV6) | 0.044 |
| CBS (UniProt P35520) | 0.006 |
| COMT (UniProt P21964) | 0.356 (active) |
| CCDC9 (UniProt Q9Y3X0) | 0.034 |
| CHD4 isoform 2 (UniProt Q14839) | -0.07 |
| COX5A (UniProt P20674) | 0.103 |
| CLCN3 (UniProt P51790) | -0.099 |
| C4A (UniProt P0C0L4) | -0.016 |
| CCAR2 isoform 2 (UniProt Q8N163) | -0.106 |
| COPS4 (UniProt Q9BT78) | 0.009 |

| Target | log2 fold change |
| --- | --- |
| CDK16 isoform 2 (UniProt Q00536) | -0.091 |
| COPS3 (UniProt Q9UNS2) | -0.034 |
| C4orf33 (UniProt Q8N1A6) | -0.003 |
| COPS8 (UniProt Q99627) | 0.038 |
| CDK5RAP3 isoform 4 (UniProt Q96JB5) | -0.029 |
| CCZ1 (UniProt P86791) | -0.072 |
| CSTF2 (UniProt P33240) | -0.054 |
| COX6B1 (UniProt P14854) | -0.019 |
| CNDP2 (UniProt Q96KP4) | -0.035 |
| CPQ (UniProt Q9Y646) | -0.01 |
| CA1 (UniProt P00915) | 0.011 |
| CNN2 (UniProt Q99439) | -0.031 |
| CSNK2A2 (UniProt P19784) | 0.008 |
| CNOT2 (UniProt Q9NZN8) | -0.014 |
| CRK (UniProt P46108) | 0.004 |
| CETN2 (UniProt P41208) | 0.024 |
| CPSF1 (UniProt Q10570) | 0.069 |
| CSTF3 (UniProt Q12996) | -0.027 |

These targets were tested with NC1(c2ccc(-c3nc4ccn5c(=O)[nH]nc5c4cc3-c3ccccc3)cc2)CCC1 in the same assay as above.
Outline: as §1

| Target | log2 fold change |
| --- | --- |
| CD151 (UniProt P48509) | 0.125 |
| CBX1 (UniProt P83916) | 0.025 |
| CHCHD2 (UniProt Q9Y6H1) | 0.022 |
| CCNK isoform 4 (UniProt O75909) | 0.044 |
| CBR1 (UniProt P16152) | -0.029 |
| CASP2 (UniProt P42575) | -0.099 |
| COCH (UniProt O43405) | 0.035 |
| CTBS (UniProt Q01459) | -0.268 |
| CDKN2AIP (UniProt Q9NXV6) | -0.018 |
| CBS (UniProt P35520) | -0.025 |
| COMT (UniProt P21964) | -0.015 |
| CCDC9 (UniProt Q9Y3X0) | 0.121 |
| CHD4 isoform 2 (UniProt Q14839) | -0.122 |
| COX5A (UniProt P20674) | 0.117 |
| CLCN3 (UniProt P51790) | -0.264 |
| C4A (UniProt P0C0L4) | -0.129 |
| CCAR2 isoform 2 (UniProt Q8N163) | -0.013 |
| COPS4 (UniProt Q9BT78) | -0.032 |

| Target | log2 fold change |
| --- | --- |
| CDK16 isoform 2 (UniProt Q00536) | -0.104 |
| COPS3 (UniProt Q9UNS2) | -0.002 |
| C4orf33 (UniProt Q8N1A6) | -0.218 |
| COPS8 (UniProt Q99627) | -0.042 |
| CDK5RAP3 isoform 4 (UniProt Q96JB5) | -0.092 |
| CCZ1 (UniProt P86791) | -0.33 (active) |
| CSTF2 (UniProt P33240) | 0.086 |
| COX6B1 (UniProt P14854) | -0.146 |
| CNDP2 (UniProt Q96KP4) | -0.052 |
| CPQ (UniProt Q9Y646) | -0.011 |
| CA1 (UniProt P00915) | -0.013 |
| CNN2 (UniProt Q99439) | -0.104 |
| CSNK2A2 (UniProt P19784) | -0.052 |
| CNOT2 (UniProt Q9NZN8) | -0.058 |
| CRK (UniProt P46108) | -0.063 |
| CETN2 (UniProt P41208) | 0.102 |
| CPSF1 (UniProt Q10570) | 0.059 |
| CSTF3 (UniProt Q12996) | -0.046 |
